Data on 21 molecules can be found in PubChem BioAssay (NCATS).

The target of assay [1] is Rap guanine nucleotide exchange factor 3 (Homo sapiens) (UniProt O95398). The experiment in a line: Confirmatory qHTS for antagonist of cAMP-regulated guanine nucleotide exchange factor 3 (EPAC1) (AID 1645880). Note: nearly all actives have a fitted effect of over 55% in size. Note: potency is the fitted concentration of half-maximal effect. The procedure, abridged:
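Released BODIPY-GDP fluoresces less than Rap1-bound BODIPY-GDP; the signal is followed at 480/540 nm at 5-min intervals over 30 min, after 5 min at room temperature. Reactions contain 100 nM EPAC1, 250 nM RAP1B-BODIPY-GDP and 50 uM GDP; results are normalized to ATA and DMSO.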
Background: qHTS replaces the single test concentration by a dilution series.

For assay [2] the target is unchanged. The assay can be described thus: Confirmatory qHTS for agonist of cAMP-regulated guanine nucleotide exchange factor 3 (EPAC1) (AID 1645881).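 Note: EPAC1 catalysed release of BODIPY-GDP from Rap1B seen as fluorescence loss; 100% = effect of cAMP agonist control; nearly all actives have a fitted effect of over 75% in size.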
Assay [3] has as its target Rap guanine nucleotide exchange factor 4 (Homo sapiens) (UniProt Q8WZA2). The assay can be described thus: Confirmatory qHTS for agonist of cAMP-regulated guanine nucleotide exchange factor 4 (EPAC2) (AID 1645884).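 Note: nucleotide exchange releases bodipy-GDP from Rap1 and this lowers its fluorescence; % is set by controls: 0 for no effect and ±100 for the full control effect; nearly all actives have a fitted effect of over 65% in size.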
For assay [4] the target is unchanged. The experiment in a line: Confirmatory qHTS for antagonist of cAMP-regulated guanine nucleotide exchange factor 4 (EPAC2) (AID 1645885). For activity change, negative = inhibition: % is set by controls: 0 for no effect and ±100 for the full control effect. Note: nearly all actives have a fitted effect of over 25% in size. Note: potency is the fitted concentration of half-maximal effect.
For assay [5], the target named is Rap guanine nucleotide exchange factor 3 (Homo sapiens) (UniProt O95398). The assay can be described thus: Counterscreen qHTS for antagonist of cAMP-regulated guanine nucleotide exchange factor 3 (EPAC1) (AID 1645888). Note: % of control where 0% means no effect. The method, boiled down:
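Measured: fluorescence of BODIPY-GDP bound to Rap1B, which falls as exchange proceeds. Conditions include 50 uM competing GDP, 5 and 30 min reads, and a later cAMP challenge for antagonist detection.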
On the technique in general: A counterscreen serves to expose hits that act by an unwanted route or on another target.

Inconclusive results are not listed. Unmarked numbers belong to inactive results. Activity calls are given as the source filed them. Calls come from the whole dose curve; as a rule, active = well fitted curve in the direction sought with a large enough effect; inconclusive = small, poorly fitted or top-dose-only effect, or another doubt; inactive = no such curve, though single readings can be large; an effect the other way counts as inactive or inconclusive.

Sequence of Rap guanine nucleotide exchange factor 3 (Homo sapiens) (O95398 whole entry, looked up): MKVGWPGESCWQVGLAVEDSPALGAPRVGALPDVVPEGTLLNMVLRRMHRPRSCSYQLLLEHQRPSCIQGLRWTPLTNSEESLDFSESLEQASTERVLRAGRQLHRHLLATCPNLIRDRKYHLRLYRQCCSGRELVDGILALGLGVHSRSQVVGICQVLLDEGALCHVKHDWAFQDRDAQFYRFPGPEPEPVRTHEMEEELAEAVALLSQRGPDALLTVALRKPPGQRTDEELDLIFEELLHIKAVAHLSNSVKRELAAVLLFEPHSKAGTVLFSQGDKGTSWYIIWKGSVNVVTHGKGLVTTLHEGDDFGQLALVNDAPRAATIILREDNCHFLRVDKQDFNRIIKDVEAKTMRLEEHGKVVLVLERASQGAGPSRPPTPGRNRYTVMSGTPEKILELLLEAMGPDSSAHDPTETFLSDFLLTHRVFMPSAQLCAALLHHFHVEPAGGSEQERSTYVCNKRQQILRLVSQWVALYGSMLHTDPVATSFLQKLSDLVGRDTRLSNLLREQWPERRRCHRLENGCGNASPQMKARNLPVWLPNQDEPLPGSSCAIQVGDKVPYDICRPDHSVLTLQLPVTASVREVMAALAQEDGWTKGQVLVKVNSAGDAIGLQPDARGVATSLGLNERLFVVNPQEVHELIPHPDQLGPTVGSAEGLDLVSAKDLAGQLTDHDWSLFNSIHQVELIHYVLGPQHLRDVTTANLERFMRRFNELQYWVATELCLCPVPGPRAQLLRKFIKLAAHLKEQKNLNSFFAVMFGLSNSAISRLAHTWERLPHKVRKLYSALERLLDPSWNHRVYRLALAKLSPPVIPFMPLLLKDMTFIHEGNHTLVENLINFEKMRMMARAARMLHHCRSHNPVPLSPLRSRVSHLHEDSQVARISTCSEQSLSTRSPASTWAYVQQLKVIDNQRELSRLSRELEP
Sequence of Rap guanine nucleotide exchange factor 4 (Homo sapiens) (Q8WZA2 whole entry, looked up): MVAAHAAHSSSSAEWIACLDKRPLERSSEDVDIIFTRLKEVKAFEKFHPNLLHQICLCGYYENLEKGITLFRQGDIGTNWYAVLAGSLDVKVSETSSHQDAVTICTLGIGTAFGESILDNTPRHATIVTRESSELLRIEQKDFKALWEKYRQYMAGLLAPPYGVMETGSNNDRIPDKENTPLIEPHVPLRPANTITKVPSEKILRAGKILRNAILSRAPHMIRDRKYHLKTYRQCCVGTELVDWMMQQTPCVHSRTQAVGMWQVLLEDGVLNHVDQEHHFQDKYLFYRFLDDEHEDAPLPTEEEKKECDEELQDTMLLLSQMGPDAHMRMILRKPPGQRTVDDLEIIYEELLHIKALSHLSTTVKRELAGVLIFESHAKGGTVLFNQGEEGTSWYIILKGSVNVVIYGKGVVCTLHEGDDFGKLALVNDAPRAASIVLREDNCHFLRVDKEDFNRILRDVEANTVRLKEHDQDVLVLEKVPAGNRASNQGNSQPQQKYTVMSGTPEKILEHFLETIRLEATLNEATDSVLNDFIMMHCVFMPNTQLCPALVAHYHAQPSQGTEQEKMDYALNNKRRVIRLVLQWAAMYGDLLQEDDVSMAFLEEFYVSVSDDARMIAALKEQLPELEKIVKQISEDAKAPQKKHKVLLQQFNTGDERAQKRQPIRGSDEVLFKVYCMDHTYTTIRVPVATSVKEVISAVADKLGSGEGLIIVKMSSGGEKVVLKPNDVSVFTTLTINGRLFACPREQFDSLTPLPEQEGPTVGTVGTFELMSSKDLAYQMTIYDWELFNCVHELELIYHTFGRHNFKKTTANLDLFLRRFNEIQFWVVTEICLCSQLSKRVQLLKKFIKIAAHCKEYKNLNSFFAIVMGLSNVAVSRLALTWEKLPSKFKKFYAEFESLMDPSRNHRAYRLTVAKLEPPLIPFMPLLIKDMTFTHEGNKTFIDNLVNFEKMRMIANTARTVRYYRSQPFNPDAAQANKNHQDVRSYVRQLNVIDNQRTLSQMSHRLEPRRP

Consider `C=CCn1c(NC(=O)c2ccccc2Cl)c(C#N)c2nc3ccccc3nc21`, for which the Potency in assay [1] was 35.5 µM (active); in assay [4], 3.01 µM (active). In assay [2], the Potency result was “inactive”. The activation in assay [3] is -3.42% [at 17.1 µM, percent relative to cAMP agonist control]. The activity change, negative = inhibition in assay [5] was -7.8% [at 30.8 µM].

For the molecule `CC1CC1c1ccc(/C=C(\C#N)C(=O)Nc2ccccc2Cl)o1` (stereo not given), the Potency result in assay [1], in assay [2] and in assay [4] was “inactive” in each case. In assay [3], the activation was 3.85% [at 17.1 µM, percent relative to cAMP agonist control]. For the same molecule, the activity change, negative = inhibition in assay [5] is -9.3% [at 30.8 µM].

Consider `Cc1ccc(S(=O)(=O)Nc2cccc(C(=O)NCC(c3ccco3)N3CCCCC3)c2)cc1F` (stereo not given), for which the Potency entry in assay [1], in assay [2], in assay [3], in assay [4] and in assay [5] was “inactive” in each case.

On to `Cc1ccc(S(=O)(=O)/N=C2\SC(CC(=O)Nc3ccc(F)cc3)C(=O)N2c2ccccc2)cc1` (stereo not given), for which the Potency result in assay [1], in assay [2] and in assay [4] was “inactive” each time. The activation in assay [3] was 3.37% [at 17.1 µM, percent relative to cAMP agonist control]. Moreover, the activity change, negative = inhibition in assay [5] is -39.2% [at 30.8 µM].

With `Cc1ccc2c(c1)C(c1ccccc1)CC(=O)O2` (stereo not given), the Potency entry in assay [1], in assay [2], in assay [3] and in assay [5] was “inactive” in each case. For the same molecule, the Potency in assay [4] was 37.9 µM (active).

On to `O=C(c1cccc(-n2cccc2)c1)N1CCN(S(=O)(=O)c2ccccc2)CC1`, for which the Potency in assay [1] was 37.9 µM (active). The Potency entry in assay [2], in assay [3], in assay [4] and in assay [5] was “inactive” throughout.

In the case of `Fc1ccc(C(Nc2ccccn2)c2c[nH]c3ccccc23)cc1` (stereo not given), the Potency result in assay [1], in assay [2] and in assay [4] was “inactive” throughout. In addition, in assay [3], the activation is 7.5% [at 17.1 µM, percent relative to cAMP agonist control]. Moreover, the activity change, negative = inhibition in assay [5] was -2.83% [at 30.8 µM].

Turning to `COC(=O)c1ccc2c(=O)n3nc(Nc4cc(OC)ccc4OC)sc3nc2c1`, the Potency entry in assay [1], in assay [2], in assay [3], in assay [4] and in assay [5] was “inactive” each time.

As to `Cc1ccccc1OCCC(=O)OCC(=O)NC1CCCCC1`, the Potency entry in assay [1], in assay [2] and in assay [4] was “inactive” each time. For the same molecule, the activation in assay [3] was 3.43% [at 17.1 µM, percent relative to cAMP agonist control]. Besides, in assay [5], the activity change, negative = inhibition is 6.94% [at 30.8 µM].

In the case of `Cc1ncc(CO)c(/C=N/NC(=O)c2cc(Br)ccc2O)c1O`, the Potency entry in assay [1], in assay [2] and in assay [4] was “inactive” each time. Moreover, in assay [3], the activation is 0% [at 17.1 µM, percent relative to cAMP agonist control]. For the same molecule, in assay [5], the activity change, negative = inhibition is -9.07% [at 30.8 µM].

For `CS(=O)(=O)c1ccc2c(c1)sc1nc(=O)c(/C=C3/C=CC(=O)C(O)=C3)c(N)n12`, the Potency in assay [1] is 3.38 µM (active). The Potency entry in assay [2], in assay [3], in assay [4] and in assay [5] was “inactive” throughout.

For `Cc1cc(C)cc(NC(=O)N2CCC(CN3CCc4ccccc4C3)CC2)c1`, the Potency entry in assay [1], in assay [2], in assay [3], in assay [4] and in assay [5] was “inactive” each time.

For `CCOc1ccc(CCNC(=O)c2ccc3c(=O)[nH]c4c(C(=O)NC(C)C)sc(=S)n4c3c2)cc1`, the Potency in assay [1] is 21.3 µM (active). Moreover, the Potency result in assay [2], in assay [3], in assay [4] and in assay [5] was “inactive” throughout.

For the molecule `COCOCCn1cc(CN2CCS(=O)(=O)N(Cc3ccc(-c4ccc(C)cc4)cc3)C(CC(C)C)C2=O)nn1` (stereo not given), the Potency entry in assay [1], in assay [2] and in assay [4] was “inactive” each time. The activation in assay [3] is 9.16% [at 17.1 µM, percent relative to cAMP agonist control]. Further, in assay [5], the activity change, negative = inhibition was 15.6% [at 30.8 µM].

On to `O=C1C=C(Nc2cccnc2)c2ccccc2C1=O`, for which, in assay [1], the Potency is 67.5 µM (active). The Potency entry in assay [2], in assay [3] and in assay [5] was “inactive” in each case. Also, in assay [4], the outcome is “inactive [at 12.7 µM]”.

Take `Cc1ccc(C)c(N(C)C(=O)c2cn(C)c(=O)c3ccccc23)c1`: the Potency entry in assay [1], in assay [2], in assay [3], in assay [4] and in assay [5] was “inactive” in each case.

In the case of `O=[N+]([O-])c1cc([N+](=O)[O-])c2nonc2c1Nc1ccc(O)cc1`, the Potency is 75.7 µM (active) in assay [1] and 42.6 µM (active) in assay [4]. Also, the Potency entry in assay [2], in assay [3] and in assay [5] was “inactive” each time.

As to `O=S(=O)(NCc1ccco1)c1ccc(Cl)cc1Cl`, the Potency entry in assay [1], in assay [2] and in assay [4] was “inactive” throughout. Moreover, in assay [3], the activation was 3.78% [at 17.1 µM, percent relative to cAMP agonist control]. Also, the activity change, negative = inhibition in assay [5] was -9.1% [at 30.8 µM].

`COC(=O)c1ccc2nc(-c3ccccc3)c(Cc3ccc(C)cc3)n2c1`: the Potency result in assay [1], in assay [2], in assay [3], in assay [4] and in assay [5] was “inactive” each time.

`CCOc1ccc(S(=O)(=O)N2CCCCC2)c2ccccc12`: the Potency entry in assay [1], in assay [2], in assay [3], in assay [4] and in assay [5] was “inactive” throughout.

Take `CCc1nc2ccc(C(=O)N(C)Cc3ccccc3)cn2c1N(CC)Cc1cccc(Br)c1`: the Potency entry in assay [1], in assay [2] and in assay [4] was “inactive” each time. In addition, the activation in assay [3] was 3.66% [at 17.1 µM, percent relative to cAMP agonist control]. Also, the activity change, negative = inhibition in assay [5] is -21% [at 30.8 µM].
